Data as given in the supplement of paper PMC10849652.
About 7,900 targets were measured; listed, in parts, are those with a hit and a random draw of the rest. About 0.6% of all pairs of compound and target were hits. Unmarked numbers belong to inactive results.

Experiments:
Assay in all cases: log2 fold change, soluble protein after heating vs DMSO (PISA); higher = thermal stabilisation; K562 cells, 10 uM, 30 min; active = over 0.2 and 3.5 SD of the protein, either way, in both replicates (recomputed)
bafetinib = compound: Cc1ccc(NC(=O)c2ccc(CN3CC[C@H](N(C)C)C3)c(C(F)(F)F)c2)cc1Nc1nccc(-c2cncnc2)n1 [bafetinib]
Procedure, shortened: (§1)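 K562 cells at 2×10^6 cells/mL were treated with 10 μM compound for 30 min. Aliquots were heated for 3 min across 48°C-58°C, pooled, and extracted in PBS with 0.5% NP-40 at 4°C; soluble protein was the supernatant after 21,000xg for 90 min. Soluble protein was quantified by TMTpro 16plex LC-MS/MS with channel sums equalised, and reported as log2 fold change in thermal stability against DMSO controls, with values from duplicates.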

[1] = compound: Cc1cccc(CC(=O)N2CCc3c2ccc(-c2cn(C)c4ncnc(N)c24)c3F)n1
Procedure, shortened: as §1

nilotinib = compound: Cc1cn(-c2cc(NC(=O)c3ccc(C)c(Nc4nccc(-c5cccnc5)n4)c3)cc(C(F)(F)F)c2)cn1 [nilotinib]
Procedure, shortened: as §1

[2] = compound: Cc1nc(Nc2n[nH]c3c2CN(C(=O)N[C@H](CN(C)C)c2ccccc2)C3(C)C)c2sccc2n1
Procedure, shortened: as §1

dasatinib = compound: Cc1nc(Nc2ncc(C(=O)Nc3c(C)cccc3Cl)s2)cc(N2CCN(CCO)CC2)n1 [dasatinib]
Procedure, shortened: as §1

[3] = compound: Cc1ncc(-c2ccnc(Nc3ccc(S(C)(=O)=O)cc3)n2)n1C(C)C
Procedure, shortened: as §1

[4] = compound: Cn1cc(-c2ccc3c(c2)CCN3C(=O)Cc2cccc(C(F)(F)F)c2)c2c(N)ncnc21
Procedure, shortened: as §1

[5] = compound: Cn1cc(-c2ccc3nnc(C(F)(F)c4ccc5ncccc5c4)n3n2)cn1
Procedure, shortened: as §1

tipifarnib = compound: Cn1cncc1[C@@](N)(c1ccc(Cl)cc1)c1ccc2c(c1)c(-c1cccc(Cl)c1)cc(=O)n2C [tipifarnib]
Procedure, shortened: as §1

mubritinib = compound: FC(F)(F)c1ccc(/C=C/c2nc(COc3ccc(CCCCn4ccnn4)cc3)co2)cc1 [mubritinib]
Procedure, shortened: as §1

[6] = compound: NC(=O)Nc1cc(-c2cccc(F)c2)sc1C(=O)N[C@H]1CCCNC1
Procedure, shortened: as §1

[7] = compound: NC(=O)c1cnc(N[C@@H]2CCCC[C@@H]2N)nc1Nc1cccc(-n2nccn2)c1
Procedure, shortened: as §1

[8] = compound: NC1(c2ccc(-c3nc4ccn5c(=O)[nH]nc5c4cc3-c3ccccc3)cc2)CCC1
Procedure, shortened: as §1

[9] = compound: NCC(=O)Nc1ccc(-n2nc(C(F)(F)F)cc2-c2ccc3c(ccc4ccccc43)c2)cc1
Procedure, shortened: as §1

entinostat = compound: Nc1ccccc1NC(=O)c1ccc(CNC(=O)OCc2cccnc2)cc1 [entinostat]
Procedure, shortened: as §1

vorinostat = compound: O=C(CCCCCCC(=O)Nc1ccccc1)NO [vorinostat]
Procedure, shortened: as §1

citarinostat = compound: O=C(CCCCCCNC(=O)c1cnc(N(c2ccccc2)c2ccccc2Cl)nc1)NO [citarinostat]
Procedure, shortened: as §1

silmitasertib = compound: O=C(O)c1ccc2c(c1)nc(Nc1cccc(Cl)c1)c1ccncc12 [silmitasertib]
Procedure, shortened: as §1

[10] = compound: O=C1NC(=O)C(c2cnc3ccccn23)=C1c1cn2c3c(cc(F)cc13)CN(C(=O)N1CCCCC1)CC2
Procedure, shortened: as §1

[11] = compound: c1cc(OCCN2CCCCC2)cc(-c2n[nH]c3ccc(-c4nnc[nH]4)cc23)c1
Procedure, shortened: as §1

Chain of UniProt O00468 (O00468 whole entry, looked up): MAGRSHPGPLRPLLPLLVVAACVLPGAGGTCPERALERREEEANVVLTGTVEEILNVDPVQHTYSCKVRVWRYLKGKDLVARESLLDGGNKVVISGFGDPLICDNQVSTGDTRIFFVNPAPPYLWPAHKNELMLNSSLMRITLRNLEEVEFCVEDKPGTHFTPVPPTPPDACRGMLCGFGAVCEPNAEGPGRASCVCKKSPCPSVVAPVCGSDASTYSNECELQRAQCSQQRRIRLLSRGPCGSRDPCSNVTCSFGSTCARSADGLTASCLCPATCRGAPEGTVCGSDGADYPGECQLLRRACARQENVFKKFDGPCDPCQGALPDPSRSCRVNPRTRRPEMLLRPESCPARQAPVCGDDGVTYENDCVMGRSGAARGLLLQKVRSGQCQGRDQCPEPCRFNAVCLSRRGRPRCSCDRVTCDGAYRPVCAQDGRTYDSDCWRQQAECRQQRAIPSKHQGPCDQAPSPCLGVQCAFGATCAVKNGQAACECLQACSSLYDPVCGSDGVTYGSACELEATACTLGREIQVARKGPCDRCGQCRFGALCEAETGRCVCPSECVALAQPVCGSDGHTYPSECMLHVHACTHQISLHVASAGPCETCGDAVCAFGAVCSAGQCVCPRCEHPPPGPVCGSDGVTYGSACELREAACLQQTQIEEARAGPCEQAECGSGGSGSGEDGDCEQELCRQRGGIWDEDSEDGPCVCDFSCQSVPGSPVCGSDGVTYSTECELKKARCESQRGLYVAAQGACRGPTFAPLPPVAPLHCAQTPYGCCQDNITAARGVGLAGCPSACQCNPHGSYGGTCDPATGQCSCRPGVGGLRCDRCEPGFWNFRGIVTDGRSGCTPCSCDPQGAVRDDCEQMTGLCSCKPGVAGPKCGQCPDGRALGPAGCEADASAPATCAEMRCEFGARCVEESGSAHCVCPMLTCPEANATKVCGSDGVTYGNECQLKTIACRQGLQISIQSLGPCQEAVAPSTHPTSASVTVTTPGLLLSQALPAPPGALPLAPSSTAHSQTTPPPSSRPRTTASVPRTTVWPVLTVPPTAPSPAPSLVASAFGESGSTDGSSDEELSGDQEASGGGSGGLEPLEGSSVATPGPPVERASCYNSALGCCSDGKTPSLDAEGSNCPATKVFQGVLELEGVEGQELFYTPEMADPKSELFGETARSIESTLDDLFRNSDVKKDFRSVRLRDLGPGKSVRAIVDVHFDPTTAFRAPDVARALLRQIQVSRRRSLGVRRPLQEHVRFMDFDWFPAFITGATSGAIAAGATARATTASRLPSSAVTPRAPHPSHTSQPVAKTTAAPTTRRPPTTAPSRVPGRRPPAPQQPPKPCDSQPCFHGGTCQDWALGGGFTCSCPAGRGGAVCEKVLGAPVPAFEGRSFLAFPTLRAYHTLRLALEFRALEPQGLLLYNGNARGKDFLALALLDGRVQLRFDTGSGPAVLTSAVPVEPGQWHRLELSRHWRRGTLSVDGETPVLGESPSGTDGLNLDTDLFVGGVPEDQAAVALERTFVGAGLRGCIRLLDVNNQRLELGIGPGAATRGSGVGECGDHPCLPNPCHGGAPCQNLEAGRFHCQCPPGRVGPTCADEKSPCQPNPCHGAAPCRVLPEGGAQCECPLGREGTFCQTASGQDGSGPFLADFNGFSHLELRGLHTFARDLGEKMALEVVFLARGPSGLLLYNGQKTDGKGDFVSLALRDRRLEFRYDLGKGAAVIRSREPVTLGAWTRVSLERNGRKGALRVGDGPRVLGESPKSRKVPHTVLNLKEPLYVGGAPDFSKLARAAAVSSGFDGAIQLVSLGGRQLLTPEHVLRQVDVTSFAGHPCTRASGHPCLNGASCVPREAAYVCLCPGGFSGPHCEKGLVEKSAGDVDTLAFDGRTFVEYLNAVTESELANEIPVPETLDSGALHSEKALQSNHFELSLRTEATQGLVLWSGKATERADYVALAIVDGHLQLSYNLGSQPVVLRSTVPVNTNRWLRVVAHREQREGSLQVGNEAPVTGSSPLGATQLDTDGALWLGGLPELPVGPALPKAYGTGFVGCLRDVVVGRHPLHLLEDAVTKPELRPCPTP
Chain of UniProt Q6P6C2 (Q6P6C2 whole entry, looked up): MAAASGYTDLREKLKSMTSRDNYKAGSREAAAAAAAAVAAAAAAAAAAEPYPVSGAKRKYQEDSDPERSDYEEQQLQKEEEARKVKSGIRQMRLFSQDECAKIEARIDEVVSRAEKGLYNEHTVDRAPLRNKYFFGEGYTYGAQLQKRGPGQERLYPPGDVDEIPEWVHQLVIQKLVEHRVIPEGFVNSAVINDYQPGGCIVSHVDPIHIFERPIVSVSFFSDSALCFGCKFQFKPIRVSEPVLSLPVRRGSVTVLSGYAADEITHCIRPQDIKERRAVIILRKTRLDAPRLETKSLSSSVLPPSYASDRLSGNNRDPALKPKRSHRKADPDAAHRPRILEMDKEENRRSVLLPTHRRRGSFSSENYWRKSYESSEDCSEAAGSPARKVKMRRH
Chain of UniProt Q9NRZ7 (Q9NRZ7 whole entry, looked up): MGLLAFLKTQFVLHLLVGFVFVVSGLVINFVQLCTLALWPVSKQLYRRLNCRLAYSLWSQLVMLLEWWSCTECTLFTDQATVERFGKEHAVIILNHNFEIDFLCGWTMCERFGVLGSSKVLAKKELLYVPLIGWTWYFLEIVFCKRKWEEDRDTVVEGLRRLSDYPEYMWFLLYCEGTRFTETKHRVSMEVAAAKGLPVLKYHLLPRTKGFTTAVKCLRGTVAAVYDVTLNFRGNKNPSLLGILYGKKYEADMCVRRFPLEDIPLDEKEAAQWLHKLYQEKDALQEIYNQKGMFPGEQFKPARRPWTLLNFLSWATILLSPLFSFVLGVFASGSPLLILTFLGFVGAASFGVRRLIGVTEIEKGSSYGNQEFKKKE
Chain of UniProt O43861 (O43861 whole entry, looked up): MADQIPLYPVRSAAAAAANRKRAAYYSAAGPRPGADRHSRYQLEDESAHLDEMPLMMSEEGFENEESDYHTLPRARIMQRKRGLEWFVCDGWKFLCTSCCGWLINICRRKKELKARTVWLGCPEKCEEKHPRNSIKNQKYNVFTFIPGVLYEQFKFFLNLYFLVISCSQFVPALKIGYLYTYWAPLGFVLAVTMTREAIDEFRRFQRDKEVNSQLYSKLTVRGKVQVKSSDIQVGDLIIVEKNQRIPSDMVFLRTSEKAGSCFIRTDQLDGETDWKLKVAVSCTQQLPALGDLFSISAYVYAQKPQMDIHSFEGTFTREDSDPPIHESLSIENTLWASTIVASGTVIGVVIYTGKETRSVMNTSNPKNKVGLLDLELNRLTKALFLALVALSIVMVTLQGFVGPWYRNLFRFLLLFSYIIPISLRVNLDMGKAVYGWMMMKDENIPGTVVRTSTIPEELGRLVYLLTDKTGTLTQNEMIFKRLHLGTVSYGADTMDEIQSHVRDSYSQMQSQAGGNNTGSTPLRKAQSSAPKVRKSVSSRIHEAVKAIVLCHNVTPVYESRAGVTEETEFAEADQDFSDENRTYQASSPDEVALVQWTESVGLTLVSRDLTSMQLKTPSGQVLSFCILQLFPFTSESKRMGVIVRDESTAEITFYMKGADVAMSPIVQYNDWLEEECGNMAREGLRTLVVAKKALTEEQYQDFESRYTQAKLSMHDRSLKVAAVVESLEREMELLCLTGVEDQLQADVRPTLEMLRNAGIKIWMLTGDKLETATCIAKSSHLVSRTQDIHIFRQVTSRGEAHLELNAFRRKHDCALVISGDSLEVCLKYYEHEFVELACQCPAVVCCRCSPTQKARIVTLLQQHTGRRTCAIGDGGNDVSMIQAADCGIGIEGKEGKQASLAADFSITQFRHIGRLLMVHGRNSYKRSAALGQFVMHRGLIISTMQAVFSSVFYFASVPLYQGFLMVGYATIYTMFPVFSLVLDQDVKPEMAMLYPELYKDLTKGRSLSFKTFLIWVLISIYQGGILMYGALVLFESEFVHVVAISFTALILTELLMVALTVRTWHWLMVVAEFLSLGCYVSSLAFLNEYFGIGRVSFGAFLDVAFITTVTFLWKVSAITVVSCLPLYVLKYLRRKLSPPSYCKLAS
Chain of UniProt Q9BTT0 (Q9BTT0 whole entry, looked up): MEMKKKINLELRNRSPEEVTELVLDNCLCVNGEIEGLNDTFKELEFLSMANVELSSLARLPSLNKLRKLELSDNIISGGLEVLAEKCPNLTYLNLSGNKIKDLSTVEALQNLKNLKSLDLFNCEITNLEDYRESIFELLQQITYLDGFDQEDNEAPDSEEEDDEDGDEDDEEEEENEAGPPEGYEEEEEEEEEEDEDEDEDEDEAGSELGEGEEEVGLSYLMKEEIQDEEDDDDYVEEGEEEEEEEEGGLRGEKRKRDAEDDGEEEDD
Chain of UniProt Q53FZ2 (Q53FZ2 whole entry, looked up): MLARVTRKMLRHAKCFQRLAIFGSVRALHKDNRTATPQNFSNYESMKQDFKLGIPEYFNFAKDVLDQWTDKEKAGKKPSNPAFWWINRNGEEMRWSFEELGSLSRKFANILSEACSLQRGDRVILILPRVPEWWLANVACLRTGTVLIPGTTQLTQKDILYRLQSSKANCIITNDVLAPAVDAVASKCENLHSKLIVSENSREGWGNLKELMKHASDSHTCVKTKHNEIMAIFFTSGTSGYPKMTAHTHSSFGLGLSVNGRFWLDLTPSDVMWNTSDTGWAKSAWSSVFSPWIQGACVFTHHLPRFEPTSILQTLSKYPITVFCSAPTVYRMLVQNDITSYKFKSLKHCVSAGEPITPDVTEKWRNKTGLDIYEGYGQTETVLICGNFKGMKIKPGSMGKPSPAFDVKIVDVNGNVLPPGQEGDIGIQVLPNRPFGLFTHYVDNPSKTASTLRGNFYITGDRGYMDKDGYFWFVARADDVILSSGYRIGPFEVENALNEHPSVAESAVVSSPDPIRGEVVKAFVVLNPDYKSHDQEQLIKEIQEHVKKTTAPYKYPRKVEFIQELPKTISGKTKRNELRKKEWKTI
Chain of UniProt Q92934 (Q92934 whole entry, looked up): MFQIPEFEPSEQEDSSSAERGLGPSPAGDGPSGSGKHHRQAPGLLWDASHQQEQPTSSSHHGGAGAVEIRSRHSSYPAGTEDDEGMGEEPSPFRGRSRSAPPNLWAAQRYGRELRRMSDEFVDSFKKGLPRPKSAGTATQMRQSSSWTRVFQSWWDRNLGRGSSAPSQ

Row | Target | log2 fold change (bafetinib) | log2 fold change [1] | log2 fold change (nilotinib) | log2 fold change [2] | log2 fold change (dasatinib) | log2 fold change [3] | log2 fold change [4] | log2 fold change [5] | log2 fold change (tipifarnib) | log2 fold change (mubritinib) | log2 fold change [6] | log2 fold change [7] | log2 fold change [8] | log2 fold change [9] | log2 fold change (entinostat) | log2 fold change (vorinostat) | log2 fold change (citarinostat) | log2 fold change (silmitasertib) | log2 fold change [10] | log2 fold change [11]
1 | ADRM1 (UniProt Q16186) | 0.238 (active) | 0.072 | 0.028 | 0.063 | -0.036 | 0.006 | -0.061 | -0.003 | 0.01 | -0.006 | -0.009 | -0.045 | -0.058 | 0.006 | -0.012 | 0.038 | 0.067 | 0 | 0.064 | -0.052
2 | BLOC1S3 (UniProt Q6QNY0) | -0.02 | 0.006 | -0.067 | 0.031 | -0.051 | -0.022 | 0.017 | 0.078 | -0.103 | -0.027 | 0.057 | 0 | -0.014 | -0.023 | -0.06 | 0.039 | -0.018 | 0.006 | -0.013 | -0.014
3 | ALDH1B1 (UniProt P30837) | 0.03 | -0.018 | 0.003 | 0.014 | -0.113 | 0.131 | 0.022 | 0.034 | -0.018 | 0.059 | 0 | -0.039 | -0.065 | -0.054 | -0.019 | 0.281 (active) | 0.051 | -0.037 | -0.015 | 0.058
4 | ARFGAP2 (UniProt Q8N6H7) | -0.006 | -0.008 | -0.045 | -0.063 | -0.096 | 0.035 | -0.024 | -0.024 | -0.059 | 0.041 | -0.007 | -0.097 | -0.08 | -0.014 | 0.037 | -0.017 | 0.015 | 0.017 | -0.016 | -0.035
5 | ATG9A (UniProt Q7Z3C6) | -0.048 | -0.013 | -0.04 | -0.108 | -0.046 | -0.014 | 0.06 | -0.022 | 0.168 | 0.042 | 0.019 | 0 | -0.262 | 0.038 | 0.008 | 0.061 | 0.059 | -0.023 | 0.019 | -0.013
6 | AAR2 (UniProt Q9Y312) | -0.019 | -0.062 | 0.058 | 0.009 | -0.006 | 0.019 | -0.079 | -0.034 | 0.004 | -0.036 | -0.016 | -0.015 | 0.066 | -0.034 | 0.026 | 0.19 | -0.009 | 0.035 | 0.04 | -0.067
7 | ATP1A4 (UniProt Q13733) | 0.038 | 0.036 | 0.058 | -0.041 | 0.076 | 0.033 | 0.028 | -0.041 | -0.039 | 0.001 | 0.023 | 0.069 | 0.059 | -0.03 | -0.001 | -0.002 | 0.121 | 0.007 | 0.176 | -0.088
8 | ATP9B (UniProt O43861) | -0.042 | -0.042 | -0.147 | -0.149 | -0.067 | 0.038 | 0.037 | -0.096 | 0.121 | 0.069 | -0.58 (active) | -0.028 | 0.052 | -0.029 | -0.24 | -0.044 | 0.135 | 0.071 | 0.029 | -0.048
9 | ARFGEF1 (UniProt Q9Y6D6) | 0.052 | 0.006 | -0.024 | 0.014 | -0.026 | 0.008 | 0.005 | 0.047 | 0.009 | -0.021 | 0.028 | 0.121 | -0.023 | 0.006 | -0.044 | 0.02 | 0.009 | 0.065 | 0.023 | 0.069
10 | BRAP (UniProt Q7Z569) | 0.026 | 0.017 | -0.087 | -0.186 | -0.097 | -0.116 | -0.067 | -0.066 | -0.04 | 0.056 | 0.056 | -0.063 | -0.113 | -0.015 | 0.003 | 0.069 | 0.037 | 0.073 | 0.124 | 0.064
11 | BAD (UniProt Q92934) | -0.151 | -0.046 | 0.034 | 0.009 | 0.092 | -0.069 | 0.077 | 0.076 | -0.005 | -0.046 | -0.243 | 0.033 | 0.101 | -0.018 | -0.122 | 0.011 | -0.064 | -0.071 | 0.131 | -0.072
12 | AGRN (UniProt O00468) | 0.006 | 0.001 | -0.034 | -0.035 | 0.355 | -0.086 | 0.03 | 0.162 | 0.165 | -0.079 | 0.016 | 0.053 | 0.033 | 0.02 | 0.035 | -0.126 | 0.01 | -0.073 | 0.087 | -0.238
13 | ACSM3 (UniProt Q53FZ2) | 0.009 | -0.061 | -0.015 | 0.002 | -0.185 | 0.028 | 0.012 | 0.128 | 0.002 | -0.343 (active) | 0.017 | 0 | 0.021 | -0.125 | 0.009 | 0.122 | 0.122 | 0.06 | -0.134 | -0.094
14 | AGPAT3 isoform 3 (UniProt Q9NRZ7) | -0.057 | 0.04 | -0.012 | 0.004 | -0.092 | -0.007 | 0.033 | 0.018 | -0.025 | 0.062 | 0.008 | -0.044 | -0.141 | -0.041 | 0.004 | 0.004 | 0.029 | 0.008 | -0.079 | -0.044
15 | ANP32E (UniProt Q9BTT0) | 0.04 | 0.146 | -0.061 | -0.123 | 0.053 | -0.104 | 0.013 | 0.027 | 0.001 | -0.047 | 0.029 | -0.043 | 0.014 | 0.063 | 0.016 | 0.01 | 0.116 | 0.083 | -0.233 | -0.036
16 | AHSA1 (UniProt O95433) | -0.059 | 0.013 | -0.052 | -0.035 | -0.096 | -0.018 | 0.065 | 0.009 | -0.056 | 0.038 | -0.002 | -0.005 | -0.131 | -0.043 | 0.022 | 0.013 | 0.026 | 0.019 | -0.009 | -0.003
17 | AGPAT1 (UniProt Q99943) | -0.036 | 0.012 | -0.035 | 0.016 | -0.033 | -0.063 | 0.033 | -0.006 | 0.027 | 0.014 | 0.013 | -0.022 | 0.018 | -0.012 | -0.033 | -0.03 | 0.088 | -0.007 | -0.067 | -0.002
18 | ATAD1 (UniProt Q8NBU5) | -0.007 | 0.048 | 0.02 | -0.008 | -0.033 | -0.002 | 0.037 | -0.026 | 0.014 | -0.028 | -0.036 | -0.056 | -0.015 | -0.009 | 0.038 | 0.012 | 0.032 | 0.012 | 0.197 | -0.053
19 | ANKRD29 (UniProt Q8N6D5) | 0.063 | -0.027 | -0.09 | -0.057 | -0.002 | 0.053 | 0.22 | 0.133 | -0.223 | 0.083 | -0.044 | -0.181 | -0.337 | -0.119 | -0.03 | 0.061 | -0.002 | 0.039 | -0.2 | -0.051
20 | ALKBH5 (UniProt Q6P6C2) | 0.038 | -0.15 | 0.018 | -0.025 | 0.014 | 0.011 | -0.042 | 0.011 | 0.077 | -0.019 | 0.031 | -0.021 | 0.102 | 0.052 | -0.076 | 0.18 | 0.109 | 0.033 | 0.076 | 0.042
21 | ALDH9A1 (UniProt P49189) | 0.023 | 0.071 | -0.08 | -0.046 | -0.105 | 0.019 | 0.047 | 0.044 | 0.099 | -0.015 | 0.079 | 0.051 | -0.024 | 0 | -0.014 | -0.209 | -0.014 | -0.033 | 0.025 | 0.055
22 | BYSL (UniProt Q13895) | 0.118 | 0.034 | -0.131 | 0.163 | -0.082 | 0.064 | -0.05 | -0.003 | -0.063 | 0.062 | -0.012 | 0.053 | -0.052 | 0.062 | 0.046 | 0.058 | -0.007 | 0.085 | 0.068 | 0.001
23 | AARSD1 isoform 3 (UniProt Q9BTE6) | 0.009 | 0.065 | -0.013 | -0.038 | -0.062 | 0.031 | -0.004 | 0.002 | 0.022 | 0.064 | -0.051 | -0.008 | -0.214 (active) | -0.04 | 0.054 | -0.113 | 0.033 | 0.046 | 0.008 | 0.011
